Measured values as given in the supplement of paper PMC12645437, “Orthogonal IMiD-Degron Pairs Induce Selective Protein Degradation in Cells” (ACS Chemical Biology, 2025).
Over roughly 8,300 sequences, “log2 fold change of degron read counts, EGFP-low vs EGFP+ sorted cells (limma voom), compound-induced degradation” has its median near -1.1; the highest 2% begin near 3.2. For the sample, the highest values were picked, then their nearest neighbours and some sequences at random.

T1: CRBN, Q96SW2
T1 chain: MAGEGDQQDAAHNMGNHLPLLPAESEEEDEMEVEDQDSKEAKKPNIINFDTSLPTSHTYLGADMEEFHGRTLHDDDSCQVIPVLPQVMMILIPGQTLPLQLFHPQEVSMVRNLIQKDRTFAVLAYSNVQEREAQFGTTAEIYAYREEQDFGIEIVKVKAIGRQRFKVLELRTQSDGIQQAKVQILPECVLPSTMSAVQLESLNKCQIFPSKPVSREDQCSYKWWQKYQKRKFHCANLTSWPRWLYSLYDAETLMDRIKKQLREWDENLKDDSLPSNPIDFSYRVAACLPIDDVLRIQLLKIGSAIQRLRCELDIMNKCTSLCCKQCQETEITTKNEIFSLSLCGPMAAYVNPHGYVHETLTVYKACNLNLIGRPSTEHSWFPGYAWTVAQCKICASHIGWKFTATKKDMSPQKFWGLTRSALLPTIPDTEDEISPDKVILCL


Molecular target: T1, CRBN, Q96SW2
Experiment: log2 fold change of degron read counts, EGFP-low vs EGFP+ sorted cells (limma voom), compound-induced degradation; higher = more compound-induced degradation of the degron-EGFP fusion; degrons are variants of IKZF1/3 zinc finger 2; compound dose not given here
Conditions: Jurkat, 18 h
Method: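 Pooled library of 8380 IKZF3 ZF2 degron mutants (positions 146-167 varied within the IKZF3 130-189 degron; only the varied core is printed, flanks not printed) fused to EGFP with IRES-mCherry, lentivirally expressed in Jurkat cells. mCherry+ cells were treated with one IMiD compound for 18 h (dose not stated) and FACS-sorted into EGFP-low and EGFP+ populations. Degron sequences were counted by NGS, and log2FC (EGFP-low vs EGFP+) was estimated by limma voom over 3 biological replicates.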

[1] = compound: compound 19 (5-tert-butyl-thalidomide)
[2] = compound: compound 22 (5-morpholino-thalidomide)
[3] = compound: compound 33 (diphenyl IMiD analogue)
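Note: pooled lentiviral library of zinc finger degron-EGFP fusions in mCherry-positive Jurkat cells, FACS-sorted after compound exposure, with degron abundance counted by next-generation sequencing.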

Sequence | log2 fold change of degron read counts [1] | log2 fold change of degron read counts [2] | log2 fold change of degron read counts [3] | log2 fold change of degron read counts (compound: thalidomide)
FSCDVCGAEFTQKGNLLRHIKL [46F_47S_49D_50V_52G_53A_54E_55F_67L_, Q9UKT9] | -0.733 | -1.36 | -1.13 | -1.96
FNCNICGANFTQKGNLLRHIKL [46F_47N_49N_50I_52G_53A_54N_55F_67L_, Q9UKT9] | 0.662 | -0.0154 | -0.393 | -0.94
FGCDQCGARFTQKGNLLRHIKL [46F_47G_49D_50Q_52G_53A_54R_55F_67L_, Q9UKT9] | -1.28 | -2.53 | -2.52 | -1.78
FKCEICGRWFTQKGNLLRHIKL [46F_47K_49E_50I_52G_53R_54W_55F_67L_, Q9UKT9] | -2.8 | -3.25 | -3.01 | -2.58
FWCNQCGRHFTQKGNLLRHIKL [46F_47W_49N_50Q_52G_53R_54H_55F_67L_, Q9UKT9] | -1.56 | -1.46 | -1.56 | -1.55
FACPQCGAVFTQKGNLLRHIKL [46F_47A_49P_50Q_52G_53A_54V_55F_67L_, Q9UKT9] | 0.29 | -1.36 | -0.148 | -1.43
FVCPICGHGFTQKGNLLRHIKL [46F_47V_49P_50I_52G_53H_54G_55F_67L_, Q9UKT9] | -2.33 | -2.2 | -1.88 | -0.905
FLCEQCGAEFTQKGNLLRHIKL [46F_47L_49E_50Q_52G_53A_54E_55F_67L_, Q9UKT9] | -2.34 | -3.65 | -2.09 | -1.63
FQCPQCGAYFTQKGNLLRHIKL [46F_47Q_49P_50Q_52G_53A_54Y_55F_67L_, Q9UKT9] | -1.88 | -1.45 | -0.995 | 1.25
LQCPICGFVCTQKGNLLRHIKL [46L_47Q_49P_50I_52G_53F_54V_55C_67L_, Q9UKT9] | 0.325 | 2.16 | 1.88 | 3.76
LTCPICGFVCTQKGNLLRHIKL [46L_47T_49P_50I_52G_53F_54V_55C_67L_, Q9UKT9] | 0.397 | 1.59 | 2.08 | 2.24
LCCPICGFVCTQKGNLLRHIKL [46L_47C_49P_50I_52G_53F_54V_55C_67L_, Q9UKT9] | 1.01 | 1.57 | 2.59 | 2.1
LGCPICGFVCTQKGNLLRHIKL [46L_47G_49P_50I_52G_53F_54V_55C_67L_, Q9UKT9] | 3.04 | 1.82 | 1.33 | 0.747
LMCPICGFVCTQKGNLLRHIKL [46L_47M_49P_50I_52G_53F_54V_55C_67L_, Q9UKT9] | -0.234 | 0.389 | 2.08 | 1.67
LYCPICGFVCTQKGNLLRHIKL [46L_47Y_49P_50I_52G_53F_54V_55C_67L_, Q9UKT9] | 3.29 | 3.49 | 2.29 | 1.2
FICNICGADFTQKGNLLRHIKL [46F_47I_49N_50I_52G_53A_54D_55F_67L_, Q9UKT9] | -2.47 | -1.85 | -1.03 | -0.92
FTCDVCGAIFTQKGNLLRHIKL [46F_47T_49D_50V_52G_53A_54I_55F_67L_, Q9UKT9] | -2.2 | -1.5 | -0.885 | -0.951
FACEICGRYFTQKGNLLRHIKL [46F_47A_49E_50I_52G_53R_54Y_55F_67L_, Q9UKT9] | 1.02 | -1.33 | -1.87 | -1.22
